# DT40 TDP1 no CPT – qHTS for Inhibitors of human tyrosyl-DNA phosphodiesterase 1 (TDP1): qHTS in cells in absence of CPT | DT40 Tdp1-/- hTDP1 cells, no CPT, ATP luminescence, 48 h | Potency, µM (highest dose often 46.2 µM), inactives show top-dose activity change, negative = growth inhibition, usual class: inhibitors | 420,000 compounds, 15% hits | AID 686978, 2013; note: potency is the fitted concentration of half-maximal effect; nearly all actives have a fitted effect of over 55% in size
#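 Compound effects on proliferation are scored in DT40 Tdp1-/-;hTDP1 cells in the absence of CPT. ATP levels (CellTiter-Glo luminescence) are recorded after a ≥48 hr, 37 °C incubation.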
# HT1080NT lethal – kills 2HG-producing HT-1080-NT fibrosarcoma cells. HT-1080-NT fibrosarcoma viability, CellTiter-Glo ATP luminescence, 48 h. 360,000 compounds, 1.6% hits. Potency, µM (highest dose often 46.1 µM), for the others: top-dose activity, negative = less viability, usual class: cytotoxic. AID 686970;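 note: NT is the 2HG producing partner of a matched IDH1 knockdown line; potency is the fitted concentration of half-maximal effect; 0% = DMSO-treated cells and -100% = media-only wells without cells; nearly all actives have a fitted effect of over 55% in size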
#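 HT-1080-NT fibrosarcoma cells (2HG-overproducing), 750 cells/well in RPMI with 5% FBS, dosed after 2 h and incubated 48 h at 37C. CellTiter-Glo luminescence normalized to DMSO and no-cell wells; concentration-response curves fitted and classed.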
# IL-1B inflam inh – inhibitors of inflammasome signaling (IL-1 beta secretion); activity change, % at 57.5 µM; THP-1 LPS/ATP IL-1B secretion, AlphaLISA, 16 h; stronger effect = lower value; 360,000 compounds, 4.7% hits; in the data active = activity change below about -50%; inconclusive = mostly about -30% to -49%
#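 Secreted IL-1B measured by AlphaLISA bead assay after 16 h compound exposure of THP-1 cells; compounds (final up to 57.5 uM) added 1 h before LPS (250 ng/mL) and ATP (1.25 mM) stimulation; lower signal means less secretion.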
# ALOX12 inh – blocks human arachidonate 12S-lipoxygenase; purified 12hLO, xylenol orange hydroperoxide absorbance; 580,000 compounds, 1.1% hits; Potency, µM (titrated, usually from 108 µM), inactives show at the top dose activity change, negative = inhibition, usual class: inhibitors; P18054; note: potency is the fitted concentration of half-maximal effect
# Target sequence (P18054 whole entry, looked up): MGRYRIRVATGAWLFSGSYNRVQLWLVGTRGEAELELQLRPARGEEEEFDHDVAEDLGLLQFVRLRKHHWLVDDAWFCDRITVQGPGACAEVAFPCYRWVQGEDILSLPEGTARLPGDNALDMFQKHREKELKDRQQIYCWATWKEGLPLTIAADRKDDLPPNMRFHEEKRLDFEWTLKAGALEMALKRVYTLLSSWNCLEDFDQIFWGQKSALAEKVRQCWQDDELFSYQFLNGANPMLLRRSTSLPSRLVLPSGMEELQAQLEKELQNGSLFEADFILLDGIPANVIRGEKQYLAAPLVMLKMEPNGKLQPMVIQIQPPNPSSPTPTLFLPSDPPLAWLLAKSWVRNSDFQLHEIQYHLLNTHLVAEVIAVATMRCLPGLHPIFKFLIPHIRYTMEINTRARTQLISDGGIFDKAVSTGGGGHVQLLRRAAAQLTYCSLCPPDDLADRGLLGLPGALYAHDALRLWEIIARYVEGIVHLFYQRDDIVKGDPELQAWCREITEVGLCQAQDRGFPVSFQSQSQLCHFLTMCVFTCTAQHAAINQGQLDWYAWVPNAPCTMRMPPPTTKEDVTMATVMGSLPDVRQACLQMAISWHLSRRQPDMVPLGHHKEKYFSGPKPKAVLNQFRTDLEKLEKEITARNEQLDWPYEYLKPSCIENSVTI
#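 Purified human 12hLO (150 nM final) in 25 mM Hepes, 0.01% Triton X-100, pH 7.0 was preincubated 15 min at room temperature with compound. Then 40 uM arachidonic acid was added, 30 min. Hydroperoxide was read by Fe-XO absorbance ratio 573/405 nm.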
# HT1080 IDH1KD tx – toxicity to HT-1080 IDH1 knockdown cells (counter line); HT-1080 IDH1 knockdown viability, ATP luminescence, 48 h; Potency, µM (series often up to 46.1 µM), without a hit: top-dose activity, negative = toxicity, hits mostly cytotoxic; 360,000 compounds, 2% hits;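 note: potency is the fitted concentration of half-maximal effect; 0% = DMSO wells and -100% = cell-free medium wells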
#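 Knockdown cells (IDH1KD HT-1080) received compounds 2 h after plating at 750 cells/well and were kept 48 h at 37 °C in 5% FBS RPMI. A CellTiter-Glo luminescence read gave % activity for curve fitting.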
# DT40 TDP1 CPT – growth inhibition of DT40 Tdp1-/-;hTDP1 cells with camptothecin (screen for TDP1 inhibitors) | chicken DT40 Tdp1-/-;hTDP1 cells + 20 nM CPT, ATP luminescence, 48 h | Potency, µM (top dose mostly 46.2 µM), for the others: top-dose activity change, negative = growth inhibition, usual class: inhibitors | 420,000 compounds, 12% hits; note: potency is the fitted concentration of half-maximal effect; nearly all actives have a fitted effect of over 55% in size
#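 Chicken DT40 Tdp1-/- cells stably complemented with human TDP1 were seeded at 400 cells/well in medium containing 20 nM camptothecin, exposed to pin-transferred compounds, and grown at 37 °C for at least 48 hr. Viability was read as ATP luminescence.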
# * = called active by the depositor; i = inactive; ? = inconclusive; / = no result given; [ ] = another dose, or the depositor's remark. The sample as a whole holds a higher share of hits than the screen did. Unless noted, calls come from the whole dose curve; as a rule, active = well fitted curve in the direction sought with a large enough effect; inconclusive = small, poorly fitted or top-dose-only effect, or another doubt; inactive = no such curve, though single readings can be large; an effect the other way counts as inactive or inconclusive. Unless noted, % is set by controls: 0 for no effect and ±100 for the full control effect.
SMILES,DT40 TDP1 no CPT,HT1080NT lethal,IL-1B inflam inh,ALOX12 inh,HT1080 IDH1KD tx,DT40 TDP1 CPT
O=C(CN1CCOCC1)NN=C(c1ccccc1)c1ccccc1,?,0.8%,15.5,-4.8%,5.9%,6.6%
Cc1cc(Nc2ccc(F)c(F)c2)n2nc(-c3ccco3)nc2n1,/,/,/,-14.6%,/,/
Cc1ccc(Cc2c(-c3ccc(C)cc3)nc3cc(C)ccn23)cc1,20.6µM*,-12.6%,-6.0,?,-13.2%,20.6µM*
COc1cccc(C(O)c2nc(-c3cccc(C(C)C)c3)cs2)c1 (stereo unspecified),?,-21.1%,0.0,?,?,?
Cc1ccc(Cn2c(C3CCN(C(=O)Cc4ccccc4)CC3)n[nH]c2=O)cc1,/,/,/,-13.6%,/,/
O=S(=O)(c1ccccc1)N1CCC2(CCN(c3ccncc3)CC2)CC1,13µM*,/,/,-5.2%[57.4 µM],/,11.6µM*
CC(=O)C(Sc1ccc2nnc(-c3ccc(F)cc3)n2n1)C(C)=O,-28.1%,-4.1%,7.2,?,-13.4%,?
c1ccc(COc2ccc(-c3cc4nc(NCc5ccc6c(c5)OCO6)ccn4n3)cc2)cc1,7.31µM*,-19.2%,44.9,7.4%,?,18.4µM*
COc1ccc(CCNC(=S)c2ccccc2)cc1OC,?,-3.4%,?,-1.9%,-5.5%,20.6µM*
CCCCCCn1c(=O)n2n(c1=O)C[C@]1(OC(=O)NCc3ccccc3)CN(S(=O)(=O)c3ccc(C)cc3)C[C@]1(O)C2,14.6µM*,-21.7%,-23.8,?,-25.6%,?
CC(Sc1nnc(-c2ccc(Cl)cc2Cl)n1Cc1ccccc1)C(=O)Nc1nccs1 (stereo unspecified),?,?,-24.1,0.0%,?,?
CCOC(=O)c1cc(C)n(CC2CCC(C(=O)Nc3ccccc3OC)CC2)c1C (stereo unspecified),?,/,/,-20.8%,/,18.4µM*
Cc1c(O)ccc(C(=O)CN2CCN(c3ccc(F)cc3)CC2)c1O,16.4µM*,-0.8%,22.8,?,-7.9%,?
O=C(C[n+]1cc(-c2ccccc2)n2c1CCC2)N1c2ccccc2Sc2ccccc21,2.59µM*,0.5%,i,?,-22.5%,5.17µM*
Cc1ccc2cc(C3C(C#N)=C(N)Oc4c3ccc3cccnc43)c(=O)[nH]c2c1 (stereo unspecified),?,11.2µM*,88.8,25.1µM*,?,?
CC1(c2noc(C3CC3)n2)CCN(C(=O)CCc2cc(Cl)no2)CC1,/,/,/,8.1%,/,/
CCc1ccc(NCc2cc3c(C)nn(-c4ccccc4)c3[nH]c2=O)cc1,12.6µM*,?,19.3,-8.5%,-19.5%,20.6µM*
CS(=O)(=O)N1C[C@@H](Oc2ccccc2)C[C@H]1C(=O)N1CCCC1,/,/,/,-8.3%,/,/
Cc1cc(C)n(Cc2ccc(C(=O)N3C[C@@H](Oc4cccnc4)C[C@H]3C(N)=O)o2)n1,/,/,/,29.5%,/,/
C=CCN(CC=C)C(=S)NC(=O)/C=C/c1ccc(OC)cc1,-27.7%,9.6%,15.8,-11.1%,12.0%,-6.5%
O=C(CCS(=O)(=O)c1ccc(Cl)cc1)N1CCN(c2ccccc2F)CC1,-17.6%,11.7%,40.9,0.0%,5.9%,-28.5%
CC(Sc1nc2cc(S(=O)(=O)N3CCCCC3)ccc2o1)C(=O)Nc1ccccc1 (stereo unspecified),/,/,/,-1.7%,/,/
COc1ccc(-n2cc(CN3CCC(O)CC3)c(-c3cccc(F)c3)n2)cc1,/,/,/,22.8%,/,/
CC(=O)OC1CC(OC(C)=O)[C@]2(C)C(CC(=O)[C@]3(C)C2CC[C@@]2(C)C(C(=O)O)OC(=O)C4OC423)C1(C)C (stereo partly specified),2.8%,/,/,/,/,5.7%
COC(=O)c1sccc1S(=O)(=O)N(CC(=O)Nc1cc(C)ccc1C)c1ccc(C)c(C)c1,20.6µM*,/,/,-15.3%,/,20.6µM*
SMILES,DT40 TDP1 no CPT,HT1080NT lethal,IL-1B inflam inh,ALOX12 inh,HT1080 IDH1KD tx,DT40 TDP1 CPT
COC(=O)c1cn(NC(=O)c2cnccn2)c(=O)c2ccccc12,7.31µM*,?,169.7,-16.8%,?,7.31µM*
CCn1c2c(c(=O)n1Cc1ccccc1)CCN(C(=O)C1CCC(OC)CC1)C2 (stereo unspecified),/,/,/,11.6%[176 µM],/,/
Brc1ccccc1/C=N/Nc1ccc2ccccc2n1,16.4µM*,?,-8.7,-28.8%,-17.2%,?
COCCN(CCOC)S(=O)(=O)c1ccc(C(=O)Nc2sc3c(c2C(N)=O)CCCCC3)cc1,?,-1.4%,-5.4,-24.0%,-1.9%,-28.4%
CCNC(=O)C1(C)CCN1CCC(=O)c1ccc(Br)cc1 (stereo unspecified),16.4µM*,13.7%,0.0,-12.0%,4.7%,20.6µM*
COc1ccc2sc(-c3ccc(SC)cc3)c(C#CCO)c2c1,?,?,6.6,?,?,18.4µM*
O=C(C=Cc1ccc2c(c1)OCO2)C=Cc1ccc2c(c1)OCO2,23.1µM*,6.7%,-18.5,?,10.6%,?
O=S(=O)(c1cccs1)N1CC(c2noc(C3CCCN3CC3CC3)n2)C1 (stereo unspecified),/,/,/,-4.6%,/,/
CCc1nc2ccc(C(=O)Nc3cccc(OCC(=O)N(C)C)c3)cn2c1N(C)Cc1ccc(OC)cc1,18.4µM*,?,-12.2,-3.8%,-16.7%,23.1µM*
CCCCn1c(=O)[nH]c(=O)c2c1nc(CCC(=O)N1CCCCC1C)n2CC(C)C (stereo unspecified),/,/,/,-0.3%,/,/
CCOc1ccccc1NC(=O)COC(=O)c1sc2cc(F)ccc2c1Cl,/,/,/,-1.7%,/,/
O=C1CN(C(=O)CN2C(=O)NC(c3ccccc3)(c3ccccc3)C2=O)c2ccccc2N1,-16.5%,-0.2%,-18.9,3.0%,-2.9%,-27.6%
Fc1ccccc1-c1ccc(CNc2ncn[nH]2)o1,/,/,/,6.3%,/,/
CCCCNc1c2c(nc3c(-c4ccccc4)c(C)nn13)CCC2,29.1µM*,7.5%,-26.3,2.7%,-4.9%,20.6µM*
CCOC(=O)C1(Cc2ccccc2F)CCCN(C(=O)CCN2CCCCC2=O)C1 (stereo unspecified),/,/,/,10.5%,/,/
CC(C)n1nccc1NC(=O)COc1ccc(C#N)cc1Cl,/,/,/,8.2%,/,/
CC(=C\C(=O)O)/C(=C/c1ccco1)C(=O)O,20.0%,19.2%,12.3,?,5.2%,-16.1%
COc1cc(C2CC(=O)Nc3c2c(C)nn3-c2nncc(-c3ccc(C)cc3)n2)cc(OC)c1O (stereo unspecified),/,/,/,-11.6%,/,/
